Screens deposited in PubChem BioAssay by several laboratories.
Exocytosis inh: blocks lytic granule exocytosis | TALL-104 LAMP-1 surface exposure, flow cytometry; cells stimulated with thapsigargin and PMA | inhibition, % at 10 µM | hit rate 0.66% among 360,000 | AID 651702;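 active means inhibition above about 55%, limit read from the data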
PfM18AAP inh: blocks P. falciparum M18 aspartyl aminopeptidase; hit rate 1.2% among 290,000; inhibition, % at 7.35 µM; recombinant PfM18AAP, H-Glu-NHMec fluorogenic cleavage; AID 1822;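 active means inhibition above the campaign mean inhibition over all tested compounds plus 3 SD, cut at about 28% in these data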;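 further: 0% = plate median of test compound wells and 100% = 2 mM ZnCl2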
MIN6 prolif: induces beta-cell replication in MIN6 cells. MIN6 cells proliferation, ATPlite luminescence, 48 h; cells starved in 0.2% serum; 100% = growth in 10% serum. proliferation, % at 10 µM. hit rate 0.29% among 330,000;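 active means compounds whose signal lies at least 3.5 SD above the mean of all wells on their plate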;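 further: 0% = DMSO-treated cells in low-serum medium and 100% = 10% serum control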
SMARCA2 activ: activators of SMARCA2 function | MG213 cells, MMTV-luciferase reporter, dexamethasone, overnight | activation, % at 9.1 µM | hit rate 1% among 370,000; in the data active means activation above about 7.8%;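 further: 0% = vehicle wells and 100% = reference activator wells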
JMJD2C inh: human JMJD2C demethylase inhibition | GST-JMJD2C(1-420) H3K9me3 demethylation, DELFIA europium | hit rate 0.069% among 330,000 | Q9H3R0 | inhibition, % at 2.35 µM;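 active means more than half of a compound's replicate wells show inhibition beyond 50%, single wells judged on their own value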;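 further: signal counts dimethyl H3K9 product captured on neutravidin plate; 0% = median of DMSO wells and 100% = 0.3 times that DMSO median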
ALR inh: human ALR oxidase inhibition via reduced H2O2. P55789. AID 485317. hit rate 3.8% among 290,000. inhibition, % (concentration not given with the values). purified ALR, DTT oxidation, H2O2 HRP-luminol luminescence;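 active means mean replicate inhibition above about 79%, with every replicate also reaching it, limit read from the data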
Target sequence (P55789 whole entry, looked up): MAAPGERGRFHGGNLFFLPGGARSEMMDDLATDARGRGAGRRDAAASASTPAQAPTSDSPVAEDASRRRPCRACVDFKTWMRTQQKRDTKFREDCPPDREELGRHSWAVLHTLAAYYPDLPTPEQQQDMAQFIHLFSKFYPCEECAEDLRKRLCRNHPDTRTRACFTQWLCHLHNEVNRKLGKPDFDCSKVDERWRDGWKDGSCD
Active calls of the source: *; ? = inconclusive; nt = no result given. An excerpt weighted towards active compounds, which were near 5.4% of everything screened.

SMILES	Exocytosis inh	PfM18AAP inh	MIN6 prolif	SMARCA2 activ	JMJD2C inh	ALR inh
N/C(=N\OC(=O)c1ccoc1)c1ccc(Br)cc1	0	2	2	7.8*	1	0
CCOc1ccc(/C=N/Nc2cc(N3CCOCC3)nc(C)n2)c(O)c1	-2	4	2	-1	-4	4
Cc1nnc(N/N=C/c2cccc(C(F)(F)F)c2)n1N	6	2	-2	-9	21	-29
Cc1cc(S(=O)(=O)NC(=O)[C@H]2O[C@@H](n3ccc(=O)[nH]c3=O)[C@H](O)[C@@H]2O)ccc1Br	nt	nt	nt	-3	nt	nt
O=C(NCc1cccs1)C1CCN(S(=O)(=O)c2cccc3ccccc23)CC1	nt	nt	nt	-2	nt	nt
Cc1cccc(-c2nc(CN3CCCC(C(=O)NC4CCCCCC4)C3)c(C)o2)c1 (configuration not stated)	-3	5	-6	-4	11	-18
CN(C)CCOc1ccc(C(C)(C)c2ccccc2)cc1	-5	4	-2	-5	5	10
O=C1Nc2ccccc2-n2nnnc2C1N1CCc2ccccc2C1 (configuration not stated)	-4	nt	nt	3	nt	nt
CC(C)OC(=O)Cn1cnc2ccc(Br)cc2c1=O	-1	-2	1	0	0	89*
N#Cc1c(SCC(=O)Nc2nc3ccc(Br)cc3s2)sc2c(O)cc(=O)[nH]c12	-16	10	0	-3	-11	99*
COc1ccc(/C=C/C(=O)N(C)C2CCCCC2)cc1Br	0	5	6	2	-5	nt
Cc1cc(=O)[nH]c(N/N=C/C2=C(N3CCOCC3)C(=C\c3ccc(Cl)cc3)/CC2)n1	0	3	-3	-3	7	98*
COc1ccc(N2CCN(Cc3nc(Cc4cccc(F)c4)no3)C(C)C2)cc1 (configuration not stated)	-1	13	-4	-1	0	98*
Cc1ccccc1NC(=S)Nc1ccc2[nH]c(=O)[nH]c2c1	-3	-10	2	6	-6	88*
Cc1oc(-c2cccs2)nc1CS(=O)CC(=O)NCCc1ccccc1 (configuration not stated)	0	3	-2	-3	-27	98*
Cc1ccc2nc(-c3ccc(NC(=O)CSc4nnc(-c5ccccc5)n4Cc4ccco4)cc3)sc2c1	nt	nt	nt	1	nt	nt
O=c1cc(-c2ccccc2)cc(-c2ccccc2)n1O	-3	nt	-4	0	-3	98*
CN(C)CC(c1ccc(O)cc1)C1(O)CCCCC1 (configuration not stated)	nt	nt	nt	-3	nt	nt
CC(C)NCC(O)Cn1c2c(c3ccccc31)CCc1c-2cnn1-c1ccccc1 (configuration not stated)	9	-5	-4	2	-17	89*
Cc1csc(SCC(=O)Nc2c(C)n(C)n(-c3ccccc3)c2=O)n1	-9	-6	2	0	-6	0
Nc1[nH]c2cc(C(F)(F)F)ccc2c1C(=O)NCc1ccc(F)cc1	nt	nt	nt	-2	nt	nt
CCOC(=O)c1cnn2c(C)cc(-c3ccccc3)nc12	-2	-3	-3	7.9*	-5	0
O=C(Oc1ccc(=O)n(-c2ccccc2)n1)c1ccc(Cl)cc1	0	5	-4	0	6	?
CC(=C1SC(=S)NC1=O)c1ccc(Cl)c(O)c1	nt	nt	nt	-7	nt	nt
CC1CCN(c2ccc(C(F)(F)F)cc2N)CC1	-2	-13	0	0	-2	98*
SMILES	Exocytosis inh	PfM18AAP inh	MIN6 prolif	SMARCA2 activ	JMJD2C inh	ALR inh
Cc1nc(S/C(=C/c2ccc(-c3ccc(Cl)cc3)o2)C(=O)O)n[nH]1	69*	0	-6	0	4	24
O=c1[nH]c(S)c(/C=C2\C=Nc3ccccc32)s1	5	22	-4	0	3	99*
COc1cc(-c2nc3ccc4ccccc4c3c3c2CCC3)ccc1O	2	0	0	-1	-2	96*
Oc1ccc(-c2nnc(Nc3cccc(O)c3)c3ccccc23)cc1	-2	-2	-1	3	-2	98*
C[C@@H]1OC(c2ccccc2)N(C)[C@H]2C[C@H]3c4[nH]c5cccc(-c6ccccc6)c5c4CCN3C[C@@H]12 (some centres not stated)	nt	nt	nt	-3	nt	nt
NC(Cc1ccc(Cl)cc1)c1csc(NC(=O)NCC2CCCCC2)n1 (configuration not stated)	14	nt	nt	-7	nt	nt
CC(=O)C1=C(O)C(=O)N(c2ccc(Br)cn2)C1c1cccc([N+](=O)[O-])c1 (configuration not stated)	5	2	2	4	8	89*
O=C(O)CCCC(=O)Nc1cccc(C(=O)Nc2ccccc2C(=O)O)c1	-1	2	-1	-1	5	-3
